Reference: PubChem BioAssay (NCATS)
“And” between values parts separate entries of the source, which are not always exact repeats. Identical values can stand only once. Results filed as inconclusive are left out. Some structures have more than one record in an assay (separate samples or runs), and their calls can disagree. Values without a mark were called inactive. The source made the active and inactive calls. Calls come from the whole dose curve; as a rule, active = well fitted activation curve with a large enough effect; inconclusive = small, poorly fitted or top-dose-only effect; inactive = no such curve, though single readings can be large or run the other way. Peptide text beside a SMILES is read from it.
Potency is the fitted concentration of half-maximal effect.

What follows are compounds tested against Cellular tumor antigen p53 (Homo sapiens) (UniProt P04637) (assay: Primary qHTS for small molecule compounds that upregulate eGFP-tagged delta133p53alpha (in N-terminal) cells. (AID 2060322; note: nearly all actives have a fitted effect of over 75% in size;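 for activation: cells pre-induced with doxycycline then dosed without doxycycline; series mostly up to about 56 µM; 0% = DMSO vehicle and 100% = reference activator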)). Conditions: NCI-H358 eGFP-delta133p53alpha fluorescence, 24 h; activation: hits give high values.
Cellular tumor antigen p53 (Homo sapiens), sequence (P04637 whole entry, looked up): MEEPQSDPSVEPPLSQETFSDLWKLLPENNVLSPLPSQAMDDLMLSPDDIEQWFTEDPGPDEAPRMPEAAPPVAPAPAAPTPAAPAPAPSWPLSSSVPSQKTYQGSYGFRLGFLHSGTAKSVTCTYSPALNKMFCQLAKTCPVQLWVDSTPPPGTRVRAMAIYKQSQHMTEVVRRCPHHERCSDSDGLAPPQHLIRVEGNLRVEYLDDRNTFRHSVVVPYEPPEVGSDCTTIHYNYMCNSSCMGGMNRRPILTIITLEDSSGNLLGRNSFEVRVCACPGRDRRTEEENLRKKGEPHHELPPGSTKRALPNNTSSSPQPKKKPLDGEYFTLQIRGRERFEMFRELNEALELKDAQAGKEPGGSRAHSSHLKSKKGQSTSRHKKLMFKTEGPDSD
From the text: Assay Development and Screening Technology
National Center for Advancing Translational Sciences (NCATS),
National Institute of Health (NIH), Rockville, Maryland
Cellular senescence (CS) is one of the hallmarks of aging and age-related diseases. Senescent cells are characterized by an irreversible growth arrest, an increase in senescence-associated beta-galactosidase (SA-beta-gal) activity and p16INK4a expression, an activation of the DNA damage response pathways, and the emergence of a senescence-associated secretory phenotype (SASP).
Delta133p53alpha, a human/primate-specific p53 protein isoform, delays or inhibits the induction of CS and SASP in various types of human cells, including progeria-derived fibroblasts, primary normal astrocytes, and CD8+ T lymphocytes. Induction of delta133p53alpha with small molecule compounds may provide therapeutic opportunities for inhibition of senescence/SASP-associated pathologies in progeria syndromes, astrocyte-mediated neuroprotection in neurodegenerative diseases, and possibly prevention and treatment of a wider range of senescence- and aging-associated diseases.
Here we report the development and validation of a cell-based quantitative high throughput screening (qHTS) assay in 1,536-well format. This qHTS assay uses the NCI-H358 cell line with doxycycline-inducible expression of enhanced green fluorescent protein (eGFP)-tagged delta133p53alpha, which allows efficient and highly quantitative measurement of the protein levels.
PROTOCOL TABLE (as described by Inglese J, Shamu CE and Guy RK. 2007)
SEQUENCE No. (e.g., 1, 2, 3, etc.); […] (e.g., Cells, Incubation, Reagent, etc.); VALUE; DESCRIPTION.
1; Cells; 4uL; 800 doxycycline treated cells / well in doxycycline-free media, 1536-well black, clear-bottom low base Aurora microplates.
2; Compounds; 23 nL; Kalypsis pin tool (Wako) equipped with 1536-well pin heads, 5-azacytidine positive control.
3; Incubation; 24 hr; 37C, 5% CO2; 95% relative humidity.
4; Aspiration; 1x; BioTek EL406 washer dispenser (Agilent).
5; Fixing; 3.5% paraformaldehyde, BioTek EL406 washer dispenser (Agilent).
6; Washing; 1x PBS; BioTek EL406 washer dispenser (Agilent).
7; Nuclei staining; 1:1000 dilution of Hoechst 33342 (Thermofisher), BioTek EL406 washer dispenser (Agilent).
8; Incubation; 20 min; in the dark at room temperature.
9; Washing; 2x, 1x PBS (ThermoFisher), BioTek EL406 washer dispenser (Agilent).
10; Reagent; 10 uL; 1x PBS per well, sealed with clear adhesive tape.
NOTES (numbers refer to sequence numbers above).
1. NCI-H358 cells expressing eGFP-tagged delta133p53alpha were grown in T75 culture flasks and treated with doxycycline for 24h, at 10 ng/ml for eGFP-D133p53a cells (N-terminal cell) and 100 ng/ml for D133p53a-eGFP cells (C-terminal cells). Cells were trypsinized, counted using a Counted 3 Automated Cell Counter (Thermo Fisher), and diluted to a concentration of 200,000 cells/ml. A Multidrop Combi Reagent Dispenser (ThermoFisher) was used to dispense 800 cells/well in […] of doxycycline-free media, into 1536-well black/clear bottom low base plates (AuroraMicroplates).
2. After plating cells, 23 nl of compound library, DMSO vehicle control or positive control (5-azacytidine) were transferred by Pin Tool (Wako). The plate map layout was the same for each plate: (column 1) non-doxycycline treated cells + DMSO vehicle control; (column 2) doxycycline treated cells + DMSO vehicle control baseline; (column 3) doxycycline treated cells + positive control 57.5 uM final concentration 5-azacytidine; (column 4) doxycycline treated cells + serial dilution of 5-azacytidine, 16-point 1:2 titration spanning 1.8 nM to […] final concentration; (columns 5-48) doxycycline treated cells + titration of library compounds.
3. Cells were incubated at 37 °C, 5 % CO2, 95% RH with breathable metal lid for 24h.
4-10. […] After two washes, 10 ul of 1X PBS (Thermo Fisher) was dispensed to each well. Clear adhesive plate seals (VWR) were applied and plates stored at 4 °C.
11. […]
With `Cc1ccc(C(=O)Nc2ccc(CN3CCN(C)CC3)c(C(F)(F)F)c2)cc1C#Cc1cnc2cccnn12` the Potency was 7.69 µM (active) and 10.7 µM (active).
`COc1cc(CC(COC2OC(CO)C(O)C(O)C2O)c2cc(/C=C/CO)cc(OC)c2O)ccc1O` (stereo not given) was tested, and the activation was -6.25%.
Work on `CC(C)C1NC(=O)CNC(=O)C2CCCN2C(=O)C(Cc2c[nH]c3ccccc23)NC(=O)CNC(=O)C(Cc2ccc(O)cc2)NC(=O)CNC1=O` (stereo not given) (cyclo(GVGYGWP); configuration not given here) yielded an activation of -6.25%.
With `CCc1ccc(OCc2ccccc2C(=O)Nc2ccc3nc(C)cc(N)c3c2)cc1` the activation was 45.3%.
For `Cc1cc(O[C@@H]2O[C@H](COC(=O)CC(=O)O)[C@@H](O)[C@H](O)[C@H]2O)c(C(C)C)cc1O`, the activation was 0.763%.
Compound `OC(CCCN1CCCCC1)(c1ccccc1)c1ccccc1` has an activation of -16.4%.
`CC(=O)OCC1OC(O[C@H]2CC[C@]34C[C@]35CC(O)[C@]3(C)[C@@H]([C@H](C)CC/C=C(\C)C(=O)O)C(O)C[C@@]3(C)C5CC[C@H]4C2(C)C)C(O)C(O)C1OC1OCC(O)C(O)C1O` (stereo not given in full) was tested, and the activation was -13%.
In the case of `O=C(CCCN1CC=C(n2c(=O)[nH]c3ccccc32)CC1)c1ccc(F)cc1`, the activation is reported as 17.5% and 4.33%.
Work on `COc1cc(NC(=O)c2ccccn2)ccc1Cl` yielded an activation of -5.25%.
In the case of `O=C(O)[C@H]1CCCC[C@H]1C(=O)N1CCc2ccccc2[C@H]1CN1C(=O)c2ccccc2C1=O`, the activation is reported as -3%.
For `Clc1ccccc1CN1CCc2sccc2C1`, the activation was 16.7% and the Potency was 17.2 µM (active).
`NS(=O)(=O)c1cccc2c1C(=O)c1cccc(O)c1C2=O` gave an activation of -16%.
`CC1(C)SC2C(NC(=O)[C@H](C(=O)O)c3ccsc3)C(=O)N2C1C(=O)O` (stereo not given in full) gave an activation of 3.67%.
In the case of `Cc1c(CN2CCN(C(=O)C(C)O)CC2)sc2c(N3CCOCC3)nc(-c3cnc(N)nc3)nc12` (stereo not given), the Potency is reported as 12 µM (active).
Compound `Cc1ccc(C(C)C)c(O)c1` has an activation of -8.47%.
For `OCCCNc1cc(-c2ccnc(Nc3cccc(Cl)c3)n2)ccn1`, the Potency was 172 nM (active) and 301 nM (active).
Compound `c1ccc(CNc2nc(NCc3ccccc3)c3ccccc3n2)cc1` has an activation of 44.2%.
`COc1ccc(C2(O)c3c(ccc4c3OC(C)(CCC=C(C)C)C=C4)NC(=O)C2OC)cc1` (stereo not given) was tested, and the activation was -4.58%.
`Cc1nc2c(-c3cnc(N)nc3)nc(N3CCOCC3)nc2n1C(C)C` was tested, and the activation was 14.3% and the Potency was 9.66 µM (active).
`Cc1[nH]c2ccccc2c1CCNC(=O)c1cccs1` gave an activation of -18.1%.
Compound `N#Cc1cc(NC(=O)Nc2nnc(-c3ccncc3)s2)ccc1-c1cn[nH]c1` has an activation of -26.3%.
In the case of `Cc1cccc(C)c1OCC(C)N` (stereo not given), the activation is reported as 8.37% and -22.7%.
Work on `CC1CCC2(C(=O)O)CCC3(C)C(=CCC4C5(C)CCC(O)C(C)(CO)C5CCC43C)C2C1(C)O` (stereo not given) yielded an activation of -0.893%.
`CC(=O)Nc1ccc(CC(=O)O)cc1` was tested, and the activation was 6.21%.
For `Cc1ccc(NC(=O)N2CCN(c3nc(N)nc4sc(-c5cccnc5)nc34)CC2)cc1`, the activation was 26.7%.
`Cc1cc(Nc2nc(NC(C)c3ncc(F)cn3)ncc2Cl)n[nH]1` (stereo not given) showed an activation of 8.04%.
Work on `O=C(O)c1ccc(S(=O)(=O)N(Cl)Cl)cc1` yielded an activation of 20.9%.
Work on `CN1CCC(c2c[nH]c3ccc(NC(=O)c4ccc(F)cc4)cc23)CC1` yielded an activation of -11%.
With `O=C(O)c1cc(N(Cc2ccc(C3CCCCC3)cc2)C(=O)c2ccc(Oc3ccccc3)cc2)ccc1O` the activation was -2.86%.
Work on `CNc1c2c(nn1C)CCCC2` yielded an activation of -18.4%.
`CC(=O)OC[C@@]12C(=O)C[C@@H](C)[C@]3(C[C@@H](c4ccoc4)O[C@H]3OC(C)=O)[C@H]1CCC[C@]21CO1` showed an activation of 11.5%.
`CCCOC(=O)c1ccc(O)cc1` gave an activation of -10%.
For `C[N+](C)(C)CCOC(N)=O`, the activation was -23.4% and -15.4%.
For `COc1cc(C2Oc3c(OC)cc(CCCO)cc3C2CO)ccc1O[C@H]1O[C@H](C)[C@@H](O)[C@H](O)[C@@H]1O` (stereo not given in full), the activation was -13.7%.
In the case of `CCN1C(C)(C)CC(Oc2ccc(C(=O)Nc3ccc(NC(=O)Nc4cc(C(C)(C)C)on4)cc3)nc2)CC1(C)C`, the Potency is reported as 21.3 µM (active).
In the case of `OCC1=C[C@@H](O)[C@@H]2C=CO[C@@H](O[C@@H]3O[C@H](CO)[C@@H](O)[C@H](O)[C@H]3O)[C@H]12`, the activation is reported as -32.8%.
`Cc1ccc(O)c(-n2nc3ccccc3n2)c1` gave an activation of 7.53%.
For `CC(C)OC(=O)C(C(=O)OC(C)C)=C1SC=CS1`, the activation was 3.95% and 27.9%.
